Hits are enriched below; roughly 2.3% of the tested compounds scored in any of these assays.
M1 PAM parental = nonselective activator or artifact in parental CHO-K1 calcium assay. ATP EC20, Fluo-8 calcium fluorescence; 0% at ATP EC20, 100% at ATP max. activation, % at 3 µM. 0.02% of 360,000 active. AID 602247;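 active = activation above the run cutoff, the mean activation of all test compounds plus 3 SD, cut at about 40% in these data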;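 also: peak over basal fluorescence ratio in a 140 s read after ATP addition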
M1 antag = blocks human M1 muscarinic receptor | CHO-K1 hM1, Fluo-8 calcium fluorescence, ACh EC80 antagonist | inhibition, % at 3 µM | 1.3% of 360,000 active;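 active = percent inhibition above its own plate's cutoff, namely the mean of that plate's compound wells plus 3 SD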;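 also: peak over basal fluorescence ratio during 140 s after agonist addition; 0% = ACh EC80 plus DMSO and 100% = DMSO alone without agonist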
Target sequence (P11229 whole entry, looked up): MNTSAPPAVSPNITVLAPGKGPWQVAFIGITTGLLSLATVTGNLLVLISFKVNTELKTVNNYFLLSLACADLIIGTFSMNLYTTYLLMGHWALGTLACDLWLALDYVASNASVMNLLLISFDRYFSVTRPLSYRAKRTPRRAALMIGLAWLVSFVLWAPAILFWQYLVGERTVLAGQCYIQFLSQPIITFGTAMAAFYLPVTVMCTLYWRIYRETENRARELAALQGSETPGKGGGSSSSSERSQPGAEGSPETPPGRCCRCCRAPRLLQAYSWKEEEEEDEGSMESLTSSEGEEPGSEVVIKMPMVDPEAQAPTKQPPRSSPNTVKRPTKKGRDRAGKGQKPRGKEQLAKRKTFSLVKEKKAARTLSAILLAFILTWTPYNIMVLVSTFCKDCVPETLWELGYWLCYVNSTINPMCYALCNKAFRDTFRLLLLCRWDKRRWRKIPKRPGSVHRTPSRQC
M1 ag = activates human CHRM1 receptor; activation, % at 3 µM; AID 588814; 0.33% of 360,000 active; CHO-K1 hM1, Fluo-8 calcium fluorescence, agonist mode; 0% DMSO, 100% acetylcholine EC100; P11229;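 active = activation above the run's mean compound activation plus 3 SD, cut at about 16% in these data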;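 also: peak over basal fluorescence ratio within a 140 s kinetic read after compound addition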
M1 PAM = potentiates human M1 receptor response to acetylcholine; P11229; CHO-K1 hM1, Fluo-8 calcium fluorescence, ACh EC20; 0% = ACh EC20, 100% = maximal ACh; activation, % at 3 µM; 0.088% of 360,000 active; in the data active = activation above about 19%, passing the limit was not always enough
CHO-K1 Ca antag = counter-screen for M1 antagonists: effect in parental CHO-K1 cells. ATP-induced calcium, Fluo-8 fluorescence. inhibition, % at 3 µM. 0.6% of 360,000 active;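 active = inhibition above a per-plate cutoff, the plate's mean sample inhibition plus 3 SD, cut at about 24% in these data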;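 also: 0% = DMSO plus EC80 ATP and 100% = DMSO alone without ATP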
M1 ag parental = M1 agonist counterscreen hit in parental CHO-K1 cells; Fluo-8 calcium fluorescence; scaled to maximal ATP response, vehicle zero; activation, % at 3 µM; 0.48% of 360,000 active; in the data active = activation above about 15%;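 also: untransfected CHO-K1 host cells lacking M1 receptor as counterscreen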
* marks the source's active call; other numbers are inactive results.

SMILES	M1 PAM parental	M1 antag	M1 ag	M1 PAM	CHO-K1 Ca antag	M1 ag parental
CCN1CCN(C2=CC3=CC(=C(C#N)C#N)CCC3CC2)CC1 (configuration not stated)	-22	101*	591*	-25	78*	366*
Cc1ccc(NC(=O)CCC(=O)c2cccs2)c(O)c1	-5	-7	-3	3	-15	1
CCCNC(=O)C1(C)CCN(Cc2ccc(Oc3ccccc3)cc2)C1 (configuration not stated)	9	14	-6	-20	-9	3
Cc1ccc(CN2C(=O)C(CC(C)C)Nc3ncnc(N4CCN(c5ccccn5)CC4)c32)cc1 (configuration not stated)	9	34*	-11	-29	-8	0
C#CCOc1ccc(/C=C2/C(=O)NN(c3ccc(F)cc3)C2=O)cc1OC	22	-16	11	21	-7	1
CN(C)CC/C=C1/c2ccc(F)cc2Sc2ccc(Cl)cc21	22	100*	-6	-25	-11	7
CCN1CCN(CCNC(=O)c2ccc3nc(-c4cccc(C)c4)c(-c4cccc(C)c4)nc3c2)CC1	10	83*	-5	-25	-12	2
CNCCCCOc1ccccc1-c1ccccc1	14	37*	-8	-23	-5	4
COc1cccc(CN(C)C(=O)c2cccc(S(=O)(=O)N3CCN(c4ccccc4)CC3)c2)c1OC	-3	11	1	-12	-9	12
COc1cccc2c1cc1c(=O)n(CC(=O)NCCCN3CCCCC3)nc(C)n12	23	2	-4	2	-15	1
CCC(C)[C@H]1CN=C(N)N1CCc1cccc2ccccc12 (some centres not stated)	-5	38*	-14	-28	-5	0
COc1ccccc1C(CNC(=O)c1ccc(-c2ccccc2Cl)o1)N1CCCC1 (configuration not stated)	-17	84*	-5	-24	4	2
COc1ccc(C2=NOC(Cn3nc(C(=O)NCc4ccco4)cc3-c3ccccc3)C2)cc1 (configuration not stated)	-10	33*	0	-21	-1	7
OC1(c2ccc(Br)cc2)CCN(Cc2cccc(Br)c2)CC1	12	35*	5	-17	-9	1
CCOC(=O)c1c(NC(C)=O)sc2c1CCCNC2=O	-10	-6	7	9	26*	0
COc1cccc(-c2cnc(C(O)c3c(C)ccc4ccccc34)[nH]2)c1 (configuration not stated)	2	-1	9	-1	3	20*
CC(C)c1cccc(C(C)C)c1OCCCCN1CCCC1	26	33*	-8	-27	-17	1
Cc1ccc([N+](=O)[O-])cc1NC(=O)Nc1cccc(F)c1	-22	34	4	-21	26*	13
CCC(C(=O)N1CCN(c2ncccn2)CC1)c1ccccc1 (configuration not stated)	18	27*	-4	12	-11	1
Clc1cccc(Cl)c1CSc1nnc(-c2sccc2-n2cccc2)o1	9	-9	-3	-4	-8	1
CC(C(=O)N(C1CC1)C1(C(=O)Nc2ccccc2)CCCC1)N1C(=O)c2ccccc2C1=O (configuration not stated)	30	-5	-4	9	-10	1
CCOC(=O)N1CCN(c2ccnc3cc(Cl)ccc23)CC1	-4	91*	-12	-38	-12	4
COc1ccc2c(c1)sc(N)[n+]2Cc1cc(C)cc2cccnc12	9	65*	-7	-23	3	4
COc1ccc(/C=C/C2=CC(C)(C)NC(=S)N2)cc1OC	-15	6	2	12	26*	0
COc1cccc(CN(C)C(=O)C2CCC(=O)N(Cc3cccc(F)c3)C2)c1 (configuration not stated)	-11	-13	-2	13	4	1
SMILES	M1 PAM parental	M1 antag	M1 ag	M1 PAM	CHO-K1 Ca antag	M1 ag parental
COc1ccc(F)c(CN2CCCC(CO)(Cc3cccc(Cl)c3)C2)c1 (configuration not stated)	2	-9	-4	6	1	1
CC(C)[C@@H](NC(=O)C1CCC(CNC(=O)[C@H](Cc2ccccc2)NC(=O)OC(C)(C)C)CC1)C(=O)O (some centres not stated)	-19	-12	-1	11	8	0
Clc1cccc(Cl)c1CSc1nnc(-c2ccncc2)s1	2	43*	60*	-25	-9	1
CC(=O)N1CCCC(c2cc(C(=O)Nc3ccccc3)no2)C1 (configuration not stated)	-9	-17	-2	6	34*	0
CC(=NCCN1CCNCC1)C1=C(O)CC(C)(C)CC1=O	12	-15	-6	1	-17	1
C#CCOCCOCCOCCNc1nc(N2CCN(C(=O)CCCCCCCCCCNC(=O)[C@H]([C@@H](C)CC)n3cc(CCCCCN)nn3)CC2)nc(N2CCN(C(=O)CCCCCCCCCCNC(=O)[C@H](CO)n3cc(CCCCCN)nn3)CC2)n1	5	12	19*	-21	-14	2
CC(C)CC(=O)Nc1ccc(N2CCOCC2)cc1	3	-10	-2	8	4	0
Cc1cc(NC(=O)CCC(=O)N(Cc2ccco2)C2(C(=O)NC3CCCCC3)CCCC(C)C2)no1 (configuration not stated)	12	-1	-4	-1	1	3
COc1cc(/C=N/NC(=O)CCN2CCN(C(c3ccccc3)c3ccccc3)CC2)ccc1O	11	28*	-11	-28	0	1
Cc1nc2ccc(NS(=O)(=O)c3ccc4c(c3)OCCO4)cc2s1	-1	31*	3	-6	23	7
CCN(CC)c1ccc(/C=C(\C#N)C(=O)c2ccc(Br)cc2)cc1	-6	85*	178*	-21	74*	110*
C=CCn1c(SCC(=O)NC2CCCc3ccccc32)nnc1-c1ccncc1 (configuration not stated)	11	-11	-3	8	-9	1
COC(=O)N/N=C/c1cn(CCOc2ccc(OC)cc2)c2ccccc12	7	15	-2	-9	0	15*
O=c1c2cn(Cc3ccc(F)cc3)c3ccccc3c-2nn1Cc1ccc(F)cc1	-6	-7	-1	5	-8	0
c1ccc(OCc2ccc(CCCN3CCOCC3)cc2)cc1	-7	37*	-5	-22	8	2
O=C(NNC(=S)NC(=O)c1ccc(Br)cc1)c1cccc([N+](=O)[O-])c1	7	-1	35*	-6	-11	21*
Cc1ccc(NS(=O)(=O)c2ccc(C(=O)N3CCC3)cc2)cc1	-18	5	3	-5	7	3
COc1ccc(-n2nc(C(=O)NCC(=O)N3CCOCC3)c3ccccc3c2=O)cc1OC	15	-6	-3	3	-15	3
Cc1ccc(Nc2ccc(-n3ccnc3)nn2)cc1C	3	-9	-5	2	-7	0
COc1cccc(OC)c1C(=O)Nn1c(-c2cccc(C)c2)nc2ccccc2c1=O	-14	0	-4	-5	24*	1

High-throughput results (PubChem)
